The source of these data is PubChem BioAssay.

Each structure is given as a SMILES string. Several values for one entry are separate records, joined by “and”; a condition that tells them apart may be missing. Equal values may be shown once. Activity calls are given as the source filed them. Unless noted, the rule behind the calls is not given here.

Test [1] in a line: liver-stage malaria parasite growth inhibition, primary screen, cell-based, HepG2, luciferase luminescence, HepG2 viability (AID 624349; in the data active = parasite load remaining mostly below about 12%, no sharp cut-off; inactive = mostly above about 10%;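 note: 100% = mean of DMSO negative control wells on the same plate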). Particulars: P. berghei liver stage in HepG2, luciferase luminescence, concentration not given here; parasite load remaining: stronger effect = lower value; viability: measured here: HepG2 viability without parasites.
Test [2] is described as follows: Cy5 fluorescence interference with SSB-bound oligo, artefact control for HCV NS3 helicase inhibitor project, biochemical, NIH Clinical Collection, E. coli SSB (AID 743268).
The subject of test [3] is Hepatitis C virus NS3 helicase. Description: HCV NS3 helicase inhibitors, primary screen, biochemical, fluorescence polarization, NIH Clinical Collection (AID 743270). Particulars: NS3 helicase binding to Cy5-dT15 DNA, stronger effect = higher value, concentration not given here.
Test [4] deals with Single-stranded DNA-binding protein (Escherichia coli (strain K12)) (UniProt P0AGE0). Description: E. coli SSB displacement from DNA, counter-screen for HCV NS3 helicase inhibitor project, biochemical, fluorescence polarization, NIH Clinical Collection (AID 743271; in the data active = inhibition above about 28%). The note with it: stronger effect = higher value, concentration not given here. For orientation: The purpose of a counterscreen is to sort out artefacts and off-target activity.

Test [5] in a line: fluorescence interference in NS3h assay format, artefact control for HCV NS3 helicase inhibitor project, biochemical, NIH Clinical Collection (AID 743272).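 Note: HCV NS3 helicase with a Cy5 labelled single stranded DNA probe.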 The note with it: fluorescence interference counterscreen, stronger effect = lower value.
The test system of test [6] is Neuropilin-2 / VEGF-C interaction (human). Nature of the test: inhibitors of NRP2–VEGF-C binding, biochemical, microplate binding format, z-score (AID 743281). Particulars: microplate NRP2/VEGF-C binding assay; stronger effect = lower value.
The nature of test [7]: modulation of C. elegans fzo-1 (AID 1259413).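 Note: fzo-1 mutant C. elegans worms in liquid wells.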 The note with it: C. elegans fzo-1 modulator screen, mean read-out; stronger effect = higher value.
Test [8] can be described thus: differential killing of epithelial or mesenchymal cells, primary screen, imaging, PC-3E GFP, TEM4-18 mCherry, co-culture (AID 1345086;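 active = compounds killing one labelled cell type while sparing the other, by normalised counts and ratio limits, not self-fluorescent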;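 for all read-outs here: cells exposed to compound for 72 h before imaging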;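 for red/green cell ratio (normalised): normalised mesenchymal count divided by normalised epithelial count so high means epithelial killing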). Particulars: imaging cell counts, at 1 µM; for red/green cell ratio (normalised): actives lie on both sides, counts scaled to control wells, 1 = unselective.
Test [9] in a line: sensitizers of A549 cells to miR-34 induction, primary screen, imaging, A549 dox-inducible miR-34, nuclei and caspase counts (AID 1347080;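 active = compounds whose cell count with miR-34 switched on is under 0.7 times the count with it off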). Particulars: A549 miR-34 inducible, Hoechst nuclei count, 48 h.
The nature of test [10]: viability rescue of complex I mutant cybrids, primary screen, cell-based, galactose medium, ATP luminescence (AID 1645843;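 active = z-score of at least 1.8 in each of two replicates, scored against plate mean and spread of sample wells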;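 note: positive z means more ATP and so rescue of galactose-driven cybrid death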). Particulars: complex I mutant cybrid cells, 72 h, stronger effect = higher value.
The mark [11] stands for this setting: measured here: epithelial PC-3E GFP cell survival.
Setting [12] is: measured here: mesenchymal TEM4-18 mCherry cell survival.
Where [13] appears, read: stronger effect = lower value, cell number ratio, induced over uninduced.
Where [14] appears, read: measured here: relative caspase fold change +Dox/-Dox.
Where [15] appears, read: measured here: total cells with miR-34 induction, stronger effect = lower value.
Where [16] appears, read: measured here: total cells without miR-34 induction.

On to `Cc1c(O)c(=O)ccn1C`, for which the parasite load remaining in [1] is 103% (inactive). The viability in [1] is 77.2%. Further, the fluorescence ratio in test [2] was 0.96 (inactive); in [5], 0.92 (inactive). Further, the inhibition in [3] is 1.98% (inactive); in test [4] it was 6.83% (inactive). For the same compound, the figures for the z-score in test [6] and in test [10] were -1.2 (inactive) and 0.65 (inactive), respectively. Besides, the mean signal in test [7] was 235 (inactive). The red/green cell ratio (normalised) in test [8] is 0.89 (inactive). Further, the values for the normalised cell number in [8] (setting [11]) and in test [8] (setting [12]) were 1.06 and 0.95, respectively. Moreover, the fold change in test [9] (setting [13]) is 0.87 (inactive) and 0.909 (inactive); in test [9] (setting [14]) it was 0.877 and 1.84. The cell count was 8280 and 9190 in [9] (setting [15]); 9520 and 10100 in test [9] (setting [16]).

Regarding `O=C1N[C@H](C(=O)O)CS1`, the parasite load remaining in [1] is 95.8% (inactive). In [1], the viability came out at 70.6%. Besides, the results for the fluorescence ratio in test [2] and in test [5] were 1.02 (inactive) and 0.96 (inactive), respectively. For the same compound, the inhibition was -3.56% (inactive) in test [3] and -3.18% (inactive) in test [4]. Further, the z-score in [6] was -0.587 (inactive). In addition, in test [7], the mean signal is 242 (inactive).

For `COc1cccc2c1C(=O)c1c(O)c3c(c(O)c1C2=O)C[C@@](O)(C(C)=O)C[C@@H]3OC1CC(N)C(O)C(C)O1` (stereo partly specified), the parasite load remaining in test [1] is -2.09% (inactive) and 8.79% (inactive). In test [1], the viability is 1.35% and 23.3%. The values for the fluorescence ratio in test [2] and in test [5] were 1.07 (inactive) and 0.55 (active), respectively. The values for the inhibition in test [3] and in test [4] were 6.82% (inactive) and 3.34% (inactive), respectively. The mean signal in test [7] was 273 (inactive). For the same compound, the fold change is 1.08 (inactive) and 1.04 (inactive) in [9] (setting [13]); 0.669 and 0.978 in [9] (setting [14]). The cell count in test [9] (setting [15]) was 1690 and 2610; in test [9] (setting [16]) it was 1560 and 2520. Besides, the z-score in test [10] is -1.5 (inactive) and -0.935 (inactive).

For `CCCCC(=O)O[C@H]1CC[C@H]2[C@@H]3CCc4cc(O)ccc4[C@H]3CCC12C` (stereo partly specified), the mean signal in test [7] was 242 (inactive).

Regarding `CCOC(=O)C1(CCCCCCOc2ccc(Cl)cc2)CO1` (stereo unspecified), in test [1], the parasite load remaining was 85.5% (inactive). In addition, the viability in test [1] turned out to be 89%. The fluorescence ratio was 1.01 (inactive) in test [2] and 0.93 (inactive) in test [5]. Besides, the values for the inhibition in test [3] and in test [4] were 1.98% (inactive) and -2.41% (inactive), respectively. Further, the values for the z-score in [6] and in test [10] were -0.326 (inactive) and 0.13 (inactive), respectively. The mean signal in test [7] was 266 (inactive). Further, the fold change is 0.886 (inactive) in [9] (setting [13]) and 1.28 in test [9] (setting [14]). The cell count in test [9] (setting [15]) amounted to 7740; in [9] (setting [16]), 8740.

`CN1CCN(c2nc3cc(C(F)(F)F)ccc3n3cccc23)CC1`: the parasite load remaining in [1] was 58.1% (inactive). For the same compound, the viability in [1] came to 68%. The fluorescence ratio in test [2] and in test [5] was 0.95 (inactive) throughout. Further, the inhibition in [3] is -10.7% (inactive); in [4], 1.97% (inactive). Also, the z-score in test [6] is -0.53 (inactive); in test [10], -0.85 (inactive) and -1.01 (inactive). For the same compound, the mean signal in [7] was 175 (inactive). The fold change is 1 (inactive) and 0.87 (inactive) in [9] (setting [13]); 1.47 and 0.615 in [9] (setting [14]). The cell count is 7250 and 7950 in [9] (setting [15]); 7230 and 9140 in test [9] (setting [16]).

For `CC[C@]1(O)CC2CN(CCc3c([nH]c4ccccc34)[C@@](C(=O)OC)(c3cc4c(cc3OC)N(C=O)[C@H]3[C@@](O)(C(=O)OC)[C@H](OC(C)=O)[C@]5(CC)C=CCN6CC[C@]43[C@@H]65)C2)C1` (stereo partly specified), in test [1], the parasite load remaining is 70.4% (inactive) and 43.2% (inactive). The viability in test [1] is 103% and 123%. The fluorescence ratio is 0.94 (inactive) in test [2] and 0.92 (inactive) in test [5]. Also, the inhibition was -2.84% (inactive) in test [3] and 0.39% (inactive) in test [4]. Moreover, in test [6], the compound was classed as inactive. Besides, the mean signal in test [7] was 261 (inactive). Also, the red/green cell ratio (normalised) in test [8] was 0.69 (inactive). The normalised cell number in test [8] (setting [11]) came out at 0.19; in [8] (setting [12]), 0.13. Besides, the fold change was 0.983 (inactive) in [9] (setting [13]) and 2.57 in test [9] (setting [14]). Moreover, the cell count was 1600 in test [9] (setting [15]) and 1630 in test [9] (setting [16]).

Take `C[C@@H]1C[C@H]2[C@@H]3CCC4=CC(=O)C=CC4(C)[C@@]3(F)[C@@H](O)CC2(C)[C@@]1(O)C(=O)CO` (stereo partly specified): the mean signal in test [7] is 285 (inactive).

Take `C#C[C@]1(O)CC[C@H]2[C@@H]3CCC4=Cc5oncc5CC4(C)[C@H]3CCC21C` (stereo partly specified): in test [7], the mean signal is 250 (inactive). Besides, the fold change in test [9] (setting [13]) was 0.894 (inactive); in [9] (setting [14]) it was 1.79. The results for the cell count in test [9] (setting [15]) and in test [9] (setting [16]) were 7310 and 8170, respectively. For the same compound, the z-score in test [10] was -0.725 (inactive).

Turning to `CC1=C(C/C=C(\C)CCCC(C)CCCC(C)CCCC(C)C)C(=O)c2ccccc2C1=O` (stereo unspecified), in [7], the mean signal was 243 (inactive).

Regarding `CC[C@]1(O)CC2CN(CCc3c([nH]c4ccccc34)[C@@](C(=O)OC)(c3cc4c(cc3OC)N(C)[C@H]3[C@@](O)(C(N)=O)[C@H](O)[C@]5(CC)C=CCN6CC[C@]43[C@@H]65)C2)C1` (stereo partly specified), the parasite load remaining in test [1] is 65.1% (inactive). Besides, in test [1], the viability was 135%. The fluorescence ratio in test [2] and in test [5] was 0.91 (inactive) throughout. The inhibition in test [3] is -6.33% (inactive); in test [4], 1.18% (inactive). In test [6], the call was inactive. The mean signal in test [7] is 260 (inactive).

Turning to `CCCN1CC(CSC)CC2c3cccc4[nH]cc(c34)CC21` (stereo unspecified), the compound was classed as inactive in test [6]. Besides, the mean signal in [7] was 184 (inactive). In addition, the fold change in test [9] (setting [13]) is 0.922 (inactive); in test [9] (setting [14]) it was 1.17. Besides, the values for the cell count in test [9] (setting [15]) and in [9] (setting [16]) were 9040 and 9810, respectively. The z-score in [10] is -0.235 (inactive).

For `CC12C=CC(=O)C=C1CC[C@@H]1[C@@H]2C(=O)CC2(C)[C@H]1CC[C@]2(O)C(=O)CO` (stereo partly specified), the mean signal in [7] is 237 (inactive).

Turning to `CO/N=C(/C(=O)N[C@@H]1C(=O)N2C(C(=O)O)=C(COC(N)=O)CS[C@H]12)c1ccco1`, the mean signal in [7] is 235 (inactive).

For `CO/N=C(/C(=O)NC1C(=O)N2C(C(=O)O)=C(COC(C)=O)CSC12)c1csc(N)n1` (stereo unspecified), the mean signal in [7] was 238 (inactive).

Regarding `CS(=O)(=O)c1ccc(-c2cc(Br)sc2-c2ccc(F)cc2)cc1`, the parasite load remaining in test [1] is 10.4% (inactive). In addition, the viability in test [1] amounted to 69.4%. Moreover, the figures for the fluorescence ratio in [2] and in test [5] were 0.96 (inactive) and 0.95 (inactive), respectively. For the same compound, the inhibition in test [3] was 5.02% (inactive); in test [4] it was 4.33% (inactive). The z-score was -0.424 (inactive) in test [6]; -0.985 (inactive) and -0.57 (inactive) in test [10]. Moreover, the mean signal in [7] was 233 (inactive). The fold change is 0.877 (inactive) and 0.852 (inactive) and 0.867 (inactive) in test [9] (setting [13]); 1.92 and 0.768 and 0.919 in [9] (setting [14]). Besides, the cell count in [9] (setting [15]) was 8710 and 4800 and 6290; in test [9] (setting [16]), 9930 and 5630 and 7260.

On to `CC(=O)OCC(=O)[C@@]1(O)CC[C@H]2[C@@H]3CCC4=CC(=O)CCC4(C)[C@H]3[C@@H](O)CC21C` (stereo partly specified), for which the mean signal in test [7] was 278 (inactive).

With `CN1[C@@H](CC(=O)c2ccccc2)CCC[C@H]1C[C@H](O)c1ccccc1`, the parasite load remaining in [1] is 59.5% (inactive) and 70.7% (inactive) and 71% (inactive). Also, the viability in test [1] is 108% and 77.1% and 78.1%. In addition, the fluorescence ratio in test [2] and in test [5] was 1.03 (inactive) in each case. Also, the values for the inhibition in [3] and in [4] were 0.4% (inactive) and -0.1% (inactive), respectively. The z-score in test [6] was -0.358 (inactive); in test [10] it was -0.54 (inactive) and -0.495 (inactive). Further, the mean signal in test [7] was 245 (inactive). Moreover, the fold change is 1.06 (inactive) and 0.859 (inactive) and 0.83 (inactive) in test [9] (setting [13]); 0.866 and 1.18 and 1.23 in [9] (setting [14]). For the same compound, the cell count in test [9] (setting [15]) was 11200 and 9030 and 8370; in test [9] (setting [16]), 10500 and 10100.

A word on the viability: it is a read-out of living cells in per cent, often relative to untreated cells. As usually defined, the inhibition is the drop in the measured response relative to a control, in per cent.
